From the supplement of paper PMC6555819

Legend:
Assay in all cases: PBM binding z-score (relative to random genomic background probes); higher = stronger binding; sequences stand for … in GC…GCGATTGACAGCGTAGAATGAAGG
[1] = test system: RARb homodimer (NR concentration 270 nM)
In short: (§1)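 Antibodies against each partner of ligand-free nuclear receptor dimers (one per run) detected binding on custom Agilent 4×180K protein-binding microarrays after 1 h incubation. The double-stranded probes had 34-nt variable regions carrying direct-repeat seeds, single-nucleotide variants, half-site ablations and random human genomic background sequences. Binding z-scores, from regression-normalized fluorescence, use the random background probes as reference.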

[2] = test system: RARg:RXRa (NR concentration 270 nM, RXRa partner concentration 90 nM)
In short: as §1

[3] = test system: RARg homodimer (NR concentration 270 nM)
In short: as §1

[4] = test system: RXRa DBDmut IVT, anti-RXR (DBD mutation: RXRa K156A/R161A, NR concentration 90 nM)
In short: as §1

[5] = test system: RXRa homodimer (NR concentration 180 nM)
In short: as §1

[6] = test system: THRa:RXRa (NR concentration 90 nM, RXRa partner concentration 90 nM)
In short: as §1

[7] = test system: THRa homodimer (NR concentration 90 nM)
In short: as §1

[8] = test system: VDR homodimer (NR concentration 270 nM)
In short: as §1

Sequence | PBM binding z-score [1] | PBM binding z-score [2] | PBM binding z-score [3] | PBM binding z-score [4] | PBM binding z-score [5] | PBM binding z-score [6] | PBM binding z-score [7] | PBM binding z-score [8]
ACTAGCAGGCCGAGGGTCACTCAAGATTAGTCCG | 2.43 | 2.41 | 2.14 | 0.267 | 2.49 | 1.91 | -0.126 | 0.527
CCTAGTTGGTTAAGGTCACACACGCTATAGGTAC | 4.5 | 4.48 | 4.33 | 2.36 | 4.63 | 4.64 | 6.15 | 4.12
CCGACTGCGGCAAGGTTACCATAACGCACAGCCA | 1 | 0.707 | 0.42 | 0.215 | 1.07 | 1.4 | 0.537 | 0.321
CGAACGAGGGCATGACTTGATAGCAAATGCCGAT | 0.668 | 1.26 | 1.54 | 2.16 | 0.981 | 1.2 | -0.168 | 0.849
CAAACTAGGTCATCGGAAGGTCAAAGTCCGCATG | 5.46 | 8.08 | 6.47 | 2.25 | 5.58 | 4.2 | 2.3 | 3.67
TCTTGTAGATCGAGCAGGTTAAGAAAGCCTGAGT | -0.141 | -0.28 | -0.423 | 0.213 | 0.0253 | 0.0849 | -0.506 | -0.257
CCTAGCAGGACAATCTGGGTCACTCAAGGCTTGA | 2.13 | 1.2 | 1.42 | 0.379 | 1.09 | 3.07 | 0.761 | 0.0931
CGTCCAAGGTCATAGGAGGACAGTGAAGACAGAT | 4.12 | 5.65 | 6.13 | 3.71 | 5.55 | 4.99 | 2.83 | 3.3
CCTGCTAGGTCAATGGTCAGCAAAAGCAGCTCGC | 2.84 | 3.57 | 4.83 | 1.78 | 2.47 | 2.16 | 0.37 | 0.312
ACCGACAGGTGAGTGAAGGTAACTCAGCTGGACG | -0.286 | 0.0773 | 0.407 | -0.459 | 0.0984 | 1.56 | -0.918 | -1
ATCGAAAGGTCGATGGTGAGTATACCCACCCGAA | 1.45 | 3.25 | 3.01 | 0.438 | 3.21 | 1.26 | -0.577 | 0.213
ATCTCTACGTAAAGATAGTTCAGTGAATGCAAAT | 0.65 | 0.0953 | 0.572 | 0.102 | 0.153 | 0.0897 | -0.716 | 0.535
GGAACGAGCGCAAGTTGATAGCAGAGTTTGATGG | -0.846 | -0.499 | -0.47 | 0.0943 | -0.499 | -1.01 | -0.971 | -0.311
CCTGCTAGGTCAATGGTCTGCTAAAGCAGCTCGC | 2.64 | 3.31 | 3.96 | 1.75 | 1.63 | 2.31 | 0.724 | -0.14
TCTTGTAGATCAGCCGGTTAAGAAAGCTGGCCAA | -0.307 | -0.542 | -0.822 | 0.73 | -0.222 | -0.482 | -0.883 | -0.659
ATCTCTAGGTAACAAATTCAGTGAAAGAGAGGAC | 0.688 | 0.707 | 0.762 | -0.0663 | 0.508 | 1.02 | 0.762 | 0.435
CATACAGGGTCAGCTAGTCCAGAGTAGGGACGGC | 2.88 | 4.26 | 4.24 | 1.65 | 4.04 | 2.86 | 0.757 | 1.68
GCTCGGAGGACAAGCTCAGAGCTTTGTCCGTAGA | -0.256 | -0.416 | 0.0982 | -0.613 | -1.03 | 0.34 | -0.504 | -0.467
GATACAGGGTCAGCTAGAGGCCATAGTATGGAAA | 3.52 | 6.77 | 4.83 | 1.57 | 3.96 | 3.29 | 0.486 | 1.33
ACTAGTAGTTGAGACGAGGGCAACCGATAGGTTG | 1.26 | 0.496 | 0.837 | -0.186 | 0.422 | 2.71 | -0.0205 | 0.686
CCTCGGAGGACAACAGGAGGTCACAGCTGCCAGA | 4.25 | 4.52 | 3.89 | 0.736 | 3.9 | 3.81 | 2.24 | 2.42
CCGACTCGGGCAGAAAGGTTACCATACCATCCGG | 1.59 | 1.41 | 1.02 | -0.246 | 1.6 | 1.01 | -0.699 | -0.0904
CCTACTGGGCCACAAAGGTCATTGATGCCGATAA | 4.64 | 5.33 | 4.68 | 1.13 | 6.32 | 3.38 | 0.818 | 3.31
AATACAGGGTCATCGTAGCCCAGAGTACGCACAG | 3.25 | 5.57 | 4.42 | 3.46 | 6.57 | 3.69 | 1.34 | 3.87
CAGCCTAGGTCAGTGCCAGTATAGGAGGAACGTT | 2.5 | 2.55 | 3.53 | 0.655 | 0.856 | 1.44 | 0.501 | -0.0639
CTCTAAAGGTCGGTTGAGGTGAGTATACGGATAA | 2.4 | 3.06 | 3.15 | 1.52 | 2.44 | 5.16 | 1.17 | 0.546
ACAGACAGGTGATGAAGGTCACTCAGGCTATCAT | 3.75 | 3.15 | 2.94 | 0.355 | 2.67 | 2.81 | 0.677 | 1.51
TAGCCTAGGTCATTTAGGGGCCAGTATAGAAAGC | 3.12 | 5.9 | 4.36 | 1.98 | 2.63 | 3.47 | 0.467 | 1.63
GCTATTAATTGAAAGGGCAACCGAATGATTCTCG | 1.96 | 0.91 | 1.26 | 0.65 | 0.421 | 0.301 | -0.3 | 0.758
